Experimental data taken from PubChem BioAssay AID1159580 (chemical genetic matrix, 2015).
Among all 5,500 compounds or so, about 2,000 (36%) were called active. Another 18% or so got no clear call; they are omitted. Cut-off read from the data, not from the text of the source: active = normalized growth mostly below about 0.91 (no sharp cut-off); inconclusive = no clear call, values can overlap the other calls; inactive = mostly above about 0.92. The list shows a part of the results.

Assay: chemical genetic growth profiling, strain panel (AID 1159580);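 note: tested at 20 µM; growth read once vehicle control cultures reached saturation at 30 °C; 1 = growth at the plate median or of vehicle wells; lower values mean less growth of the strain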
Details: growth OD

Measured: normalized growth

O=c1cc(-c2ccc(O)cc2)oc2cc(O[C@@H]3O[C@H](CO)[C@@H](O)[C@H](O)[C@H]3O[C@@H]3OC[C@](O)(CO)[C@H]3O)cc(O)c12
inactive: S. cerevisiae deletion strains, locus YJR075W, strain HOC1, active compounds read low 1.04 | S. cerevisiae deletion strains, locus YKL009W, strain mrt4, active compounds read low 0.986 | S. cerevisiae deletion strains, locus YKL068W, active compounds read low 0.991 | S. cerevisiae deletion strains, locus YKL085W, strain MDH1 (second series), active compounds read low 0.999 | S. cerevisiae deletion strains, locus YKL085W, strain MDH1, active compounds read low 0.999 | S. cerevisiae deletion strains, locus YKL160W, strain elf1, active compounds read low 1.01 | S. cerevisiae deletion strains, locus YKL190W, strain CNB1, active compounds read low 0.994 | S. cerevisiae deletion strains, locus YKR001C, strain vps1, active compounds read low 0.987 | S. cerevisiae deletion strains, locus YKR026C, strain gcn3, active compounds read low 0.991 | S. cerevisiae deletion strains, locus YKR091W, strain srl3, active compounds read low 1.01 | S. cerevisiae deletion strains, locus YLL001W, strain dnm1, active compounds read low 0.993 | S. cerevisiae deletion strains, locus YLL026W, active compounds read low 0.995 | S. cerevisiae deletion strains, locus YLL041C, strain sdh2, active compounds read low 1 | S. cerevisiae deletion strains, locus YLR027C, strain aat2, active compounds read low 1.01 | S. cerevisiae deletion strains, locus YLR039C, strain RIC1, active compounds read low 1.11 | S. cerevisiae deletion strains, locus YLR058C, strain SHM2, active compounds read low 1.02 | S. cerevisiae deletion strains, locus YLR102C, strain apc9, active compounds read low 0.989 | S. cerevisiae deletion strains, locus YLR113W, strain HOG1, active compounds read low 1.03 | S. cerevisiae deletion strains, locus YLR221C, strain rsa3, active compounds read low 1.01 | S. cerevisiae deletion strains, locus YLR258W, strain gsy2, active compounds read low 0.997 | S. cerevisiae deletion strains, locus YLR262C, strain YPT6 (second series), active compounds read low 0.999 | S. cerevisiae deletion strains, locus YLR262C, strain YPT6, active compounds read low 1.16 | S. cerevisiae deletion strains, locus YLR268W, strain sec22, active compounds read low 0.983 | S. cerevisiae deletion strains, locus YLR320W, strain mms22, active compounds read low 1.02 | S. cerevisiae deletion strains, locus YLR330W, strain CHS5, active compounds read low 1.04 | S. cerevisiae deletion strains, locus YLR342W, strain FKS1 (second series), active compounds read low 0.994 | S. cerevisiae deletion strains, locus YLR342W, strain FKS1, active compounds read low 1.01 | S. cerevisiae deletion strains, locus YLR357W, strain rsc2, active compounds read low 0.979 | S. cerevisiae deletion strains, locus YLR370C, strain arc18, active compounds read low 1 | S. cerevisiae deletion strains, locus YLR371W, strain rom2, active compounds read low 0.985 | S. cerevisiae deletion strains, locus YLR384C, strain iki3, active compounds read low 0.999 | S. cerevisiae deletion strains, locus YLR418C, strain cdc73, active compounds read low 1.06 | S. cerevisiae deletion strains, locus YML016C, strain PPZ1, active compounds read low 1.01 | S. cerevisiae deletion strains, locus YML032C, strain rad52, active compounds read low 1 | S. cerevisiae deletion strains, locus YML120C, strain ndi1, active compounds read low 1.02 | S. cerevisiae deletion strains, locus YML124C, strain tub3, active compounds read low 0.991 | S. cerevisiae deletion strains, locus YMR058W, strain fet3, active compounds read low 1.01 | S. cerevisiae deletion strains, locus YMR078C, strain ctf18, active compounds read low 0.963 | S. cerevisiae deletion strains, locus YMR125W, strain sto1, active compounds read low 0.992 | S. cerevisiae deletion strains, locus YMR129W, active compounds read low 1.01 | S. cerevisiae deletion strains, locus YMR205C, strain PFK2, active compounds read low 1.01 | S. cerevisiae deletion strains, locus YMR223W, strain ubp8, active compounds read low 1.02 | S. cerevisiae deletion strains, locus YMR231W, strain pep5, active compounds read low 0.997 | S. cerevisiae deletion strains, locus YMR263W, strain SAP30, active compounds read low 1.02 | S. cerevisiae deletion strains, locus YMR307W, strain GAS1, active compounds read low 1.04 | S. cerevisiae deletion strains, locus YNL067W, strain RPL9B, active compounds read low 1.02 | S. cerevisiae deletion strains, locus YNL071W, strain lat1, active compounds read low 1.02 | S. cerevisiae deletion strains, locus YNL153C, strain GIM3, active compounds read low 1 | S. cerevisiae deletion strains, locus YNL183C, strain NPR1, active compounds read low 0.979 | S. cerevisiae deletion strains, locus YNL209W, strain ssb2, active compounds read low 1.01 | S. cerevisiae deletion strains, locus YNL233W, strain BNI4, active compounds read low 1.02 | S. cerevisiae deletion strains, locus YNL248C, strain rpa49, active compounds read low 1 | S. cerevisiae deletion strains, locus YNL250W, strain rad50, active compounds read low 1 | S. cerevisiae deletion strains, locus YNL271C, strain bni1, active compounds read low 1.01 | S. cerevisiae deletion strains, locus YNL298W, strain CLA4, active compounds read low 0.994 | S. cerevisiae deletion strains, locus YNL307C, strain MCK1, active compounds read low 0.977 | S. cerevisiae deletion strains, locus YNL322C, strain KRE1 (second series), active compounds read low 0.994 | S. cerevisiae deletion strains, locus YNL322C, strain KRE1, active compounds read low 1.01 | S. cerevisiae deletion strains, locus YNR049C, strain mso1, active compounds read low 0.998 | S. cerevisiae deletion strains, locus YNR052C, strain pop2, active compounds read low 1 | S. cerevisiae deletion strains, locus YOL012C, strain htz1 0.956 | S. cerevisiae deletion strains, locus YOL147C, strain pex11, active compounds read low 0.996 | S. cerevisiae deletion strains, locus YOR001W, strain rrp6, active compounds read low 1.01 | S. cerevisiae deletion strains, locus YOR061W, strain CKA2, active compounds read low 1.02 | S. cerevisiae deletion strains, locus YOR069W, strain VPS5, active compounds read low 1 | S. cerevisiae deletion strains, locus YOR070C, strain gyp1, active compounds read low 1 | S. cerevisiae deletion strains, locus YOR080W, strain dia2, active compounds read low 1 | S. cerevisiae deletion strains, locus YOR083W, strain WHI5, active compounds read low 1.02 | S. cerevisiae deletion strains, locus YOR106W, strain vam3, active compounds read low 1.02 | S. cerevisiae deletion strains, locus YOR136W, strain idh2, active compounds read low 0.974 | S. cerevisiae deletion strains, locus YOR144C, strain elg1, active compounds read low 0.989 | S. cerevisiae deletion strains, locus YOR184W, strain ser1, active compounds read low 1.04 | S. cerevisiae deletion strains, locus YOR231W, strain MKK1, active compounds read low 1.07 | S. cerevisiae deletion strains, locus YOR265W, strain rbl2, active compounds read low 1.01 | S. cerevisiae deletion strains, locus YOR270C, strain vph1, active compounds read low 1.02 | S. cerevisiae deletion strains, locus YOR290C, strain snf2, active compounds read low 0.998 | S. cerevisiae deletion strains, locus YOR316C, strain cot1, active compounds read low 0.992 | S. cerevisiae deletion strains, locus YPL051W, strain arl3, active compounds read low 1 | S. cerevisiae deletion strains, locus YPL055C, strain LGE1, active compounds read low 1.04 | S. cerevisiae deletion strains, locus YPL078C, strain atp4, active compounds read low 0.999 | S. cerevisiae deletion strains, locus YPL106C, strain sse1, active compounds read low 0.997 | S. cerevisiae deletion strains, locus YPL240C, strain hsp82, active compounds read low 1 | S. cerevisiae deletion strains, locus YPL241C, strain CIN2, active compounds read low 1.01 | S. cerevisiae deletion strains, locus YPL256C, strain CLN2, active compounds read low 0.995 | S. cerevisiae deletion strains, locus YPR119W, strain clb2, active compounds read low 0.984 | S. cerevisiae deletion strains, locus YPR141C, strain kar3, active compounds read low 0.999 | S. cerevisiae deletion strains, locus YPR163C, strain tif3, active compounds read low 0.979 | S. cerevisiae deletion strains, locus YPR167C, strain met16, active compounds read low 0.981 | S. cerevisiae deletion strains, strain wtn01, active compounds read low 0.99 | S. cerevisiae strains, strain wild type, active compounds read low 1.01
